Inconclusive results are not listed. Entries that show only a call come without a potency. A structure can be active in one record and inactive in another. Calls of active or inactive are those of the source. Calls follow the shape of the dose curve; as a rule, active = well fitted curve in the direction sought with a large enough effect in the repeat runs; inconclusive = weak or mixed curves; inactive = no such curve, though single readings can be large; an effect the other way counts as inactive or inconclusive.
Key:
[1] = A CellTox Green Cytotoxicity Assay to monitor cytotoxicity in HEK293 cells - 24 hour (AID 1224875); also: series mostly up to about 77 µM; nearly all actives have a fitted effect of over 45% in size
Procedure, shortened: (§1)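 Cells (HEK293, 600/well) and dye reagent are dispensed together. After 5 h at 37 C, 23 nL compound is pinned in. Plates stay at 37 C for 40 h with fluorescence read at 0h, 8h, 16h, 24h, 32h and 40h.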

[2] = A CellTox Green Cytotoxicity Assay to monitor cytotoxicity in HepG2 cells - 16 hour (AID 1224876); also: nearly all actives have a fitted effect of over 45% in size
Procedure, shortened: (§2)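 Cells and non-lytic dye reagent are dispensed together (600 HepG2 cells/well) and incubated 5 h before DMSO compound transfer. Kinetic fluorescence is then recorded in the same wells during 40 h at 37 C.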

[3] = qHTS RealTime-Glo MT Cell Viability Assay in HepG2 cells - 32 hour (AID 1224877); also: nearly all actives have a fitted effect of over 55% in size
Procedure, shortened: (§3)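 Cells + NanoLuc/prosubstrate dispensed (600 cells/well) → 5 h at 37 C/5% CO2 → compounds in DMSO transferred → 40 h incubation at 37 C, luminescence read at 0, 8, 16, 24, 32, 40 h.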

[4] = A CellTox Green Cytotoxicity Assay to monitor cytotoxicity in HepG2 cells - 24 hour (AID 1224878); also: nearly all actives have a fitted effect of over 45% in size; also: potency is read from the fitted curve at half-maximal effect
Procedure, shortened: as §2

[5] = A CellTox Green Cytotoxicity Assay to monitor cytotoxicity in HepG2 cells - 40 hour (AID 1224879); also: nearly all actives have a fitted effect of over 40% in size; also: potency is read from the fitted curve at half-maximal effect
Procedure, shortened: as §2

[6] = qHTS RealTime-Glo MT Cell Viability Assay in HEK293 cells - 0 hour (AID 1224880); also: top concentration of the series differs between compounds; nearly all actives have a fitted effect of over 45% in size
Procedure, shortened: (§4)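 Real-time viability in HEK293: signal arises when living cells convert a prosubstrate for NanoLuc in the medium, so luminescence tracks viable cell number. Compound (23 nL, DMSO) added 5 h post-seeding; kinetic reads at 0–40 h, 37 C.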

[7] = A CellTox Green Cytotoxicity Assay to monitor cytotoxicity in HEK293 cells - 32 hour (AID 1224881); also: nearly all actives have a fitted effect of over 40% in size
Procedure, shortened: as §1

[8] = A CellTox Green Cytotoxicity Assay to monitor cytotoxicity in HepG2 cells - 0 hour (AID 1224882); also: nearly all actives have a fitted effect of over 35% in size
Procedure, shortened: as §2

[9] = A CellTox Green Cytotoxicity Assay to monitor cytotoxicity in HepG2 cells - 32 hour (AID 1224883); also: nearly all actives have a fitted effect of over 50% in size; also: potency is read from the fitted curve at half-maximal effect
Procedure, shortened: as §2

[10] = A CellTox Green Cytotoxicity Assay to monitor cytotoxicity in HEK293 cells - 8 hour (AID 1224884); also: nearly all actives have a fitted effect of over 35% in size
Procedure, shortened: as §1

[11] = qHTS RealTime-Glo MT Cell Viability Assay in HepG2 cells - 16 hour (AID 1224885); also: nearly all actives have a fitted effect of over 50% in size
Procedure, shortened: as §3

[12] = qHTS RealTime-Glo MT Cell Viability Assay in HEK293 cells - 24 hour (AID 1224886); also: top concentration of the series differs between compounds; nearly all actives have a fitted effect of over 50% in size
Procedure, shortened: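 Tox21 10K qHTS, HEK293, 600 cells/well, RealTime-Glo reagent co-dispensed with cells; 5 h preincubation, compound by pintool, 37 C, luminescence at 0–40 h.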

[13] = qHTS RealTime-Glo MT Cell Viability Assay in HEK293 cells - 8 hour (AID 1224887); also: top concentration of the series differs between compounds; nearly all actives have a fitted effect of over 50% in size
Procedure, shortened: as §4

[14] = A CellTox Green Cytotoxicity Assay to monitor cytotoxicity in HEK293 cells - 16 hour (AID 1224888); also: nearly all actives have a fitted effect of over 35% in size
Procedure, shortened: as §1

[15] = qHTS RealTime-Glo MT Cell Viability Assay in HepG2 cells - 0 hour (AID 1224889); also: nearly all actives have a fitted effect of over 50% in size
Procedure, shortened: as §3

[16] = A CellTox Green Cytotoxicity Assay to monitor cytotoxicity in HepG2 cells - 8 hour (AID 1224890); also: nearly all actives have a fitted effect of over 45% in size
Procedure, shortened: as §2

[17] = qHTS assay to identify small molecule antagonists of the estrogen receptor alpha (ER-alpha) signaling pathway using the BG1 cell line in the presence of 0.1 nM 17-beta-estradiol - cell viability counter screen (AID 1259241); also: nearly all actives have a fitted effect of over 40% in size
Procedure, shortened: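 In this screen, hormone-deprived VM7Luc4E2 cells were seeded at 4,000 per well, dosed with compound and 0.1 nM estradiol final, and incubated 22 hr at 37C and 5% CO2; fluorogenic live-cell protease signal reported viability.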

[18] = qHTS assay to identify small molecule antagonists of the androgen receptor (AR) signaling pathway using the MDA cell line in the presence of 0.5 nM R1881 - cell viability counter screen (AID 1259242); also: nearly all actives have a fitted effect of over 45% in size
Procedure, shortened: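 Steps: plate MDA-kb2 cells, rest 5 hr at 37C without CO2; pin in compounds in DMSO; add R1881 to 0.5 nM final; incubate 16 hr; add CellTiter-Fluor, 30 min; read fluorescence.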

[19] = molecular target: Estrogen receptor (Homo sapiens) (UniProt P03372); experiment: qHTS assay to identify small molecule antagonists of the estrogen receptor alpha (ER-alpha) signaling pathway using the BG1 cell line in the presence of 0.1 nM 17-beta-estradiol (AID 1259244); also: nearly all actives have a fitted effect of over 50% in size
Estrogen receptor (Homo sapiens), sequence (P03372 whole entry, looked up): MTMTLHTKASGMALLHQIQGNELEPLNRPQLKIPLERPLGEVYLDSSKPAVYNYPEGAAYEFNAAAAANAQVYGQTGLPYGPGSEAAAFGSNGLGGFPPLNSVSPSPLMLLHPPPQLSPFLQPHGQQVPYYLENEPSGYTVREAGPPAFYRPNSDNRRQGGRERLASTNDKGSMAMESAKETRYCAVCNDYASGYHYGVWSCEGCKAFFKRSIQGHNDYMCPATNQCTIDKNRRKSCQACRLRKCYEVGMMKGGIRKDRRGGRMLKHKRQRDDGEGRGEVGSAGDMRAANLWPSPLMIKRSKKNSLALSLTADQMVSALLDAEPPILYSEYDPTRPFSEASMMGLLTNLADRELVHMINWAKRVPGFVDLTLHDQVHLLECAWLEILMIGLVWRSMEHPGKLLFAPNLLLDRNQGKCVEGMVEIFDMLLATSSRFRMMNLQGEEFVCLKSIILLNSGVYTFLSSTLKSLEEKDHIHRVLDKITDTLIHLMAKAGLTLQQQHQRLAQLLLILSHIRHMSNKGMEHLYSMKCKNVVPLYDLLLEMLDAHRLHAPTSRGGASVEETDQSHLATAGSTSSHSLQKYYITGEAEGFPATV
Procedure, shortened: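 Antagonist mode: compounds in DMSO are pinned onto VM7Luc4E2 reporter cells, 0.1 nM final 17beta-estradiol is added, and after 22 h at 37C luciferase luminescence is measured with ONE-Glo.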

[20] = molecular target: Androgen receptor (Homo sapiens) (UniProt P10275); experiment: qHTS assay to identify small molecule antagonists of the androgen receptor (AR) signaling pathway using the MDA cell line in the presence of 0.5 nM R1881 (AID 1259243); also: nearly all actives have a fitted effect of over 50% in size; also: potency is read from the fitted curve at half-maximal effect
Androgen receptor (Homo sapiens), sequence (P10275 whole entry, looked up): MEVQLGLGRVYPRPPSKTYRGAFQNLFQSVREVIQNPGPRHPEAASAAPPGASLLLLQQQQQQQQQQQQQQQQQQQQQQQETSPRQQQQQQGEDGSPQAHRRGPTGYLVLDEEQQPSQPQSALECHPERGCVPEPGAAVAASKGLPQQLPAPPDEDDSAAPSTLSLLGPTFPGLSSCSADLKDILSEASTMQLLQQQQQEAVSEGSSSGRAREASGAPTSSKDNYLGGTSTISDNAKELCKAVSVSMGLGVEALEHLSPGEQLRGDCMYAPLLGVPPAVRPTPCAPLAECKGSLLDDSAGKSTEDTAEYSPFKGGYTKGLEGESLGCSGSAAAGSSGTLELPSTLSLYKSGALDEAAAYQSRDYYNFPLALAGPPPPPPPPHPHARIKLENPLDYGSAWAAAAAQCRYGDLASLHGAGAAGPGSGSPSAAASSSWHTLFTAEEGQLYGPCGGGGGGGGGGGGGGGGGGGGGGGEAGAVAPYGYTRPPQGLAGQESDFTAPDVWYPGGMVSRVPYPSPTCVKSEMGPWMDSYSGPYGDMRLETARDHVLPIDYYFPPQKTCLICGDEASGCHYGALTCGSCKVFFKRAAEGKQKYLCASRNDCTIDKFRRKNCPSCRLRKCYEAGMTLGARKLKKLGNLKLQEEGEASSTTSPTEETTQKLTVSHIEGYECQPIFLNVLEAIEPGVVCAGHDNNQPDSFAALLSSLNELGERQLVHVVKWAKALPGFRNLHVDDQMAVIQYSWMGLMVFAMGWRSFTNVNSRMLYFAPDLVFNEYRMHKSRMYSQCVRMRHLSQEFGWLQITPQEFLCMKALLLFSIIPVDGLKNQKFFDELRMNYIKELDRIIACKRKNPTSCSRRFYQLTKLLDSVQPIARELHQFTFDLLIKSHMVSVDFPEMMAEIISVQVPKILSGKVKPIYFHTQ
Procedure, shortened: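 Stably transfected MDA-kb2 cells express luciferase from an MMTV promoter bearing both AR and GR response elements. Compounds plus 0.5 nM R1881 (final) were incubated 16 hr at 37C without CO2, then luminescence measured.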

SMILES	Potency [1]	Potency [2]	outcome [3]	Potency [4]	Potency [5]	outcome [6]	Potency [7]	Potency [8]	Potency [9]	Potency [10]	outcome [11]	Potency [12]	outcome [13]	Potency [14]	outcome [15]	Potency [16]	Potency [17]	outcome [18]	Potency [19]	Potency [20]
Nc1c(Cl)c(Cl)nc(C(=O)O)c1Cl	inactive	inactive	inactive	inactive	inactive	inactive	inactive	inactive	inactive	inactive	inactive	inactive	inactive	inactive	inactive	inactive	inactive	inactive	inactive	–
COC(=O)NC(=S)Nc1ccccc1NC(=S)NC(=O)OC	inactive	inactive	inactive	inactive	inactive	inactive	inactive	inactive	inactive	inactive	inactive	inactive	inactive	inactive	inactive	inactive	inactive	inactive	inactive	–
Cc1ccc(N)cc1Cl	inactive	inactive	inactive	inactive	inactive	inactive	inactive	inactive	inactive	inactive	inactive	inactive	inactive	inactive	inactive	inactive	inactive	inactive	inactive	–
O=C(O)c1ccccn1	inactive	inactive	inactive	inactive	inactive	inactive	inactive	inactive	inactive	inactive	inactive	inactive	inactive	inactive	inactive	inactive	inactive	inactive	inactive	–
CC(Oc1ccc(Cl)cc1Cl)C(=O)O (stereo not given)	inactive	inactive	inactive	inactive	inactive	inactive	inactive	inactive	inactive	inactive	inactive	inactive	–	inactive	inactive	inactive	inactive	inactive	inactive	–
CCOP(=S)(OCC)Oc1cnc2ccccc2n1	inactive	inactive	inactive	inactive	inactive	inactive	inactive	inactive	inactive	inactive	inactive	inactive	–	inactive	inactive	inactive	inactive	–	inactive	–
Cc1ccccc1O	inactive	inactive	inactive	inactive	inactive	inactive	inactive	inactive	inactive	inactive	inactive	inactive	–	inactive	inactive	inactive	inactive	inactive	inactive	–
Clc1ccc(Cl)cc1	inactive	inactive	inactive	inactive	inactive	inactive	inactive	inactive	inactive	inactive	inactive	inactive	–	inactive	inactive	inactive	inactive	inactive	inactive	–
Nc1ccccc1C(=O)O	inactive	inactive	inactive	inactive	inactive	inactive	inactive	inactive	inactive	inactive	inactive	inactive	–	inactive	inactive	inactive	inactive	inactive	inactive	–
c1ccc2c(c1)oc1ccccc12	inactive	inactive	inactive	inactive	–	inactive	inactive	inactive	–	inactive	inactive	inactive	inactive	inactive	inactive	inactive	inactive	–	–	–
C=CC(N)=O	inactive	inactive	inactive	inactive	inactive	inactive	inactive	inactive	inactive	inactive	inactive	inactive	–	inactive	inactive	inactive	inactive	inactive	inactive	–
CCOP(=S)(OCC)SCCSCC	inactive	inactive	–	inactive	inactive	inactive	inactive	inactive	inactive	inactive	inactive	inactive	inactive	inactive	inactive	inactive	inactive	inactive	–	–
O=[N+]([O-])c1ccc(Oc2ccc(Cl)cc2Cl)cc1	inactive	inactive	inactive	inactive	inactive	inactive	inactive	inactive	inactive	inactive	inactive	–	–	inactive	inactive	inactive	inactive	inactive	–	–
O=S(=O)(c1ccc(O)cc1)c1ccc(O)cc1	inactive	inactive	inactive	inactive	inactive	inactive	inactive	inactive	inactive	inactive	inactive	inactive	–	inactive	inactive	inactive	inactive	–	inactive	–
[N-]=[N+]=[N-]	inactive	inactive	inactive	inactive	inactive	inactive	inactive	inactive	inactive	inactive	inactive	inactive	–	inactive	inactive	inactive	inactive	–	inactive	41.8 µM (active) and inactive
Nc1ccc(Br)cc1	inactive	inactive	inactive	inactive	inactive	inactive	inactive	inactive	inactive	inactive	inactive	inactive	–	inactive	inactive	inactive	inactive	inactive	inactive	–
CCN(CC)CCO	inactive	inactive	–	inactive	inactive	inactive	inactive	inactive	inactive	inactive	inactive	inactive	inactive	inactive	inactive	inactive	inactive	inactive	–	–

SMILES	Potency [1]	Potency [2]	outcome [3]	Potency [4]	Potency [5]	outcome [6]	Potency [7]	Potency [8]	Potency [9]	Potency [10]	outcome [11]	Potency [12]	outcome [13]	Potency [14]	outcome [15]	Potency [16]	Potency [17]	outcome [18]	Potency [19]	Potency [20]
c1ccc2c(c1)Oc1ccccc1O2	inactive	inactive	inactive	inactive	30.5 µM (active) and inactive	inactive	inactive	inactive	inactive	inactive	inactive	inactive	–	inactive	inactive	inactive	inactive	inactive	–	–
BrCCBr	inactive	inactive	inactive	inactive	inactive	inactive	inactive	inactive	inactive	inactive	inactive	inactive	–	inactive	inactive	inactive	inactive	inactive	inactive	–
COC(=O)NS(=O)(=O)c1ccc(N)cc1	inactive	inactive	inactive	inactive	inactive	inactive	inactive	inactive	inactive	inactive	inactive	inactive	–	inactive	inactive	inactive	inactive	inactive	inactive	–
C#CC(C)(C)NC(=O)c1cc(Cl)cc(Cl)c1	inactive	inactive	inactive	inactive	inactive	inactive	inactive	inactive	inactive	inactive	inactive	inactive	–	inactive	inactive	inactive	inactive	–	–	–
NCC(O)c1ccc(O)cc1 (stereo not given)	inactive	inactive	–	inactive	inactive	inactive	inactive	inactive	inactive	inactive	inactive	inactive	inactive	inactive	inactive	inactive	inactive	–	–	–
CC(C)(Cl)Cl	inactive	inactive	inactive	inactive	inactive	inactive	inactive	inactive	inactive	inactive	inactive	inactive	–	inactive	inactive	inactive	inactive	–	–	–
COC(=O)c1ccccc1N	inactive	inactive	inactive	inactive	inactive	inactive	inactive	inactive	inactive	inactive	inactive	inactive	–	inactive	inactive	inactive	inactive	inactive	–	–
CC1C=[C-]C=C1.[C-]#[O+].[C-]#[O+].[C-]#[O+].[Mn]	inactive	inactive	inactive	inactive	inactive	inactive	inactive	inactive	inactive	inactive	inactive	inactive	–	inactive	inactive	inactive	inactive	–	inactive	–
C[C@]12CC[C@H]3[C@@H](CC[C@@]45O[C@@H]4C(O)=C(C#N)C[C@]35C)[C@@H]1CC[C@@H]2O	inactive	inactive	–	inactive	inactive	inactive	inactive	inactive	inactive	inactive	inactive	inactive	inactive	inactive	inactive	inactive	inactive	–	–	–
Nc1ccc(Oc2ccc(N)cc2)cc1	inactive	inactive	inactive	inactive	inactive	inactive	inactive	inactive	inactive	inactive	inactive	inactive	–	inactive	inactive	inactive	inactive	inactive	–	–
Cc1cc(Cl)ccc1O	inactive	inactive	inactive	inactive	inactive	inactive	inactive	inactive	inactive	inactive	inactive	inactive	–	inactive	inactive	inactive	inactive	inactive	–	–
COP(N)(=O)SC (stereo not given)	inactive	inactive	inactive	inactive	inactive	inactive	inactive	inactive	inactive	inactive	inactive	inactive	–	inactive	inactive	inactive	inactive	inactive	inactive	–
CC(C)(C)OOC(C)(C)C	inactive	inactive	inactive	inactive	inactive	inactive	inactive	inactive	inactive	inactive	inactive	inactive	–	inactive	inactive	inactive	inactive	inactive	inactive	–
CCC[N+](=O)[O-]	inactive	inactive	–	24.1 µM (active) and inactive	24.1 µM (active) and inactive	inactive	inactive	inactive	21.5 µM (active) and inactive	inactive	inactive	inactive	inactive	inactive	inactive	inactive	–	–	–	–
CN1C(=O)CN=C(c2ccccc2)c2cc(Cl)ccc21	inactive	inactive	inactive	inactive	inactive	inactive	inactive	inactive	inactive	inactive	inactive	inactive	–	inactive	inactive	inactive	inactive	inactive	–	–
COC(=O)c1ccccc1C(=O)OC	inactive	inactive	inactive	inactive	inactive	inactive	inactive	inactive	inactive	inactive	inactive	inactive	–	inactive	inactive	inactive	inactive	inactive	inactive	–
CCCCOC(=O)c1ccccc1C(=O)OCCCC	inactive	inactive	inactive	inactive	inactive	inactive	inactive	inactive	inactive	inactive	inactive	inactive	–	inactive	inactive	inactive	inactive	inactive	inactive	–
